# Assay results taken from PubChem BioAssay (NCATS).
# Several values for one entry are separate records, joined by “and”; a condition that tells them apart may be missing. Equal values may be shown once. Records with an inconclusive call do not appear. Entries that show only a call come without a potency. Where a structure was tested more than once in an assay, its records may differ in their call. Activity calls are given as the source filed them. Calls follow the shape of the dose curve; as a rule, active = well fitted curve in the direction sought with a large enough effect; inconclusive = small, poorly fitted or top-dose-only effect, or another doubt; inactive = no such curve, though single readings can be large; an effect the other way counts as inactive or inconclusive.
# What was measured:
# [1] = target: Cytochrome P450 2C9 (Homo sapiens) (UniProt P11712); assay: qHTS Assay for Inhibitors and Substrates of Cytochrome P450 2C9 (AID 883); also: nearly all actives have a fitted effect of over 60% in size
# Outline: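 A luminogenic readout tracked human CYP2C9 (10nM) converting deoxyluciferin (100uM, at KM) in 25mM KPO4 during 60 min at 37C with regenerated NADPH. Values normalized to 57uM sulphaphenazole as complete inhibition.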
# [2] = target: Cytochrome P450 3A4 (Homo sapiens) (UniProt P08684); assay: qHTS Assay for Activators of Cytochrome P450 3A4 (AID 885); also: nearly all actives have a fitted effect of over 65% in size
# Outline: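 CYP3A4 activity: Luciferin-PPXE O-dealkylation, 25uM substrate, 200mM KPO4, RT throughout. Read-out is luciferase luminescence; higher values reflect activation.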
# [3] = target: Cytochrome P450 2D6 (Homo sapiens) (UniProt P10635); assay: qHTS Assay for Inhibitors and Substrates of Cytochrome P450 2D6 (AID 891);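 also: luciferin methyl ether substrate demethylated by CYP2D6 with NADPH regeneration; nearly all actives have a fitted effect of over 60% in size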
# Outline: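 Luminescent read-out of luciferin formed by 5 nM human CYP2D6 demethylating 30 uM Luciferin-ME EGE (Km level) over 60 min at room temperature after NADPH regeneration addition. Data normalized to full inhibition by 1.43 uM quinidine.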
# [4] = target: Cytochrome P450 2C19 (Homo sapiens) (UniProt P33261); assay: qHTS Assay for Inhibitors and Substrates of Cytochrome P450 2C19 (AID 899); also: nearly all actives have a fitted effect of over 60% in size; also: potency is read from the fitted curve at half-maximal effect
# Outline: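 NADPH-dependent conversion of Luciferin-H EGE (10uM, at KM) by 5nM enzyme in 50mM KPO4, 60 min at 37C following 10 min compound preincubation. Stopped with luciferin detection buffer; luminescence read after 20 min.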
# Cytochrome P450 2C9 (Homo sapiens), sequence (P11712 whole entry, looked up): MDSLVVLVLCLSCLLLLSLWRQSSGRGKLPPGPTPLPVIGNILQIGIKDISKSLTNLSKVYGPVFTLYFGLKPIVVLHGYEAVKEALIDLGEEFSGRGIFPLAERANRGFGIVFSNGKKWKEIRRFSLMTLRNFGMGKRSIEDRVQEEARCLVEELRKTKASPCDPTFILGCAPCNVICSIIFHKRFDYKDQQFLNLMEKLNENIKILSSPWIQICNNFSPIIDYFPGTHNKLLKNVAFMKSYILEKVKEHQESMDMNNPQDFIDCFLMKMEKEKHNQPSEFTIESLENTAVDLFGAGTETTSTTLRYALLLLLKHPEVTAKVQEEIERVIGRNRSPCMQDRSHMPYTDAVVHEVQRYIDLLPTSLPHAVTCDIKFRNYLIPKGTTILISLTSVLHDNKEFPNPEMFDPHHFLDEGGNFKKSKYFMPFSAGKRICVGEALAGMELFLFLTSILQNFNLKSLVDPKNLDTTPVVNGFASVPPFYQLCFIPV
# Cytochrome P450 2C19 (Homo sapiens), sequence (P33261 whole entry, looked up): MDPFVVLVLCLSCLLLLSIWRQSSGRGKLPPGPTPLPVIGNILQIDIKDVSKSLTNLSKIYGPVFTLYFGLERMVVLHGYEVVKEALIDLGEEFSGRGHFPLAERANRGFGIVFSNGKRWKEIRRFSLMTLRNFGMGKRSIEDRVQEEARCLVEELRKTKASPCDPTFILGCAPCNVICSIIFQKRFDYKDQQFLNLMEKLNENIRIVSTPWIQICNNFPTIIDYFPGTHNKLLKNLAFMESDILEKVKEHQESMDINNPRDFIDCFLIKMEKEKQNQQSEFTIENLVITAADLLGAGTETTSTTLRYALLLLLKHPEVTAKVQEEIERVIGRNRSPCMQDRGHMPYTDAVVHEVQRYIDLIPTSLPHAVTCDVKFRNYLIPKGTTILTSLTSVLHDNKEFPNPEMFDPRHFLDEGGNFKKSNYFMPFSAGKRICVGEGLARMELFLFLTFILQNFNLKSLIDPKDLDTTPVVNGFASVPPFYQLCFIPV
# Cytochrome P450 3A4 (Homo sapiens), sequence (P08684 whole entry, looked up): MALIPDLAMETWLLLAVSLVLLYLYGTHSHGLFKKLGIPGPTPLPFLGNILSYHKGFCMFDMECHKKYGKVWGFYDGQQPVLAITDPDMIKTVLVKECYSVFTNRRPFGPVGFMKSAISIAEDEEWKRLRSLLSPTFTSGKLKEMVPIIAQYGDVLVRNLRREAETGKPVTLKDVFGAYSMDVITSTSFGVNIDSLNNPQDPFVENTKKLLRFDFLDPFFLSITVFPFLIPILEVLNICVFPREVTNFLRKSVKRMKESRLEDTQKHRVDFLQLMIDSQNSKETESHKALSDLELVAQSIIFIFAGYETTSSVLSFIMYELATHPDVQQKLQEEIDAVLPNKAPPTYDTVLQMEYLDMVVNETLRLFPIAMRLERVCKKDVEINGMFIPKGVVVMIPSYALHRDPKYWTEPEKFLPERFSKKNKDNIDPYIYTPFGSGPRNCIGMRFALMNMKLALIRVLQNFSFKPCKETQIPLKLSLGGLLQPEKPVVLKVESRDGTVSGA
# Cytochrome P450 2D6 (Homo sapiens), sequence (P10635 whole entry, looked up): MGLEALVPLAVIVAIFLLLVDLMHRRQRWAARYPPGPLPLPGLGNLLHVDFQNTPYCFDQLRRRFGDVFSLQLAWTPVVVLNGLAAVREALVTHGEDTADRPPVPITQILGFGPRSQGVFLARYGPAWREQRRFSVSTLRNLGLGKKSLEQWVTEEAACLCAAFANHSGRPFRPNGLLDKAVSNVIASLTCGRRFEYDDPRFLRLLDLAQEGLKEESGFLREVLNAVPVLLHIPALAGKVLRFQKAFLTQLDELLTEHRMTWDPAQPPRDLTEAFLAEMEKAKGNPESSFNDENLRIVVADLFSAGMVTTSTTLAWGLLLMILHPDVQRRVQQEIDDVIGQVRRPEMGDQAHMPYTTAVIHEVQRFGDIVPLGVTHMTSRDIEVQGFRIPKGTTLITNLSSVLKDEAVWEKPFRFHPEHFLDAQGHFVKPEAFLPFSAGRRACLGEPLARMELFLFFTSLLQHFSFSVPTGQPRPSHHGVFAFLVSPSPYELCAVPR
SMILES,Potency [1],"activity change, positive = activation [2]",Potency [3],Potency [4]
CCC(=O)CC(NC(=O)OC)c1ccccc1 (stereo not given),inactive,-34.8% [at 11.4 µM] (inactive),inactive,inactive
COc1ccc(OC2C(O)COC2/C=C/C#Cc2ccccc2)cc1 (stereo not given),inactive,-57.7% [at 11.4 µM] (inactive),inactive,inactive
COc1ccc(-c2nc3c(c4c2CC(C)OC4)CN(CCC(C)C)CC3)cc1 (stereo not given),inactive,-50.4% [at 11.4 µM] (inactive),inactive,inactive
OCC1OC(C#Cc2ccccc2)C=CC1O (stereo not given),inactive,-40.9% [at 11.4 µM] (inactive) and -46.3% [at 11.4 µM] (inactive) and -31.2% [at 11.4 µM] (inactive),–,inactive and 631 nM (active)
CCCCCCCC#Cc1ccccc1/C=N/S(=O)C(C)(C)C (stereo not given),inactive,-47.5% [at 11.4 µM] (inactive),inactive,inactive
CC(C)=CCC/C(C)=C/C=C/C1=CC2(C)CC1(C)C(/C=C(\C)CCC=C(C)C)CC2=O (stereo not given),inactive,-35% [at 11.4 µM] (inactive),inactive,inactive
CCOC(=O)OCC1OC(C#Cc2ccc(C)cc2C)C=CC1OC(=O)OCC (stereo not given),inactive,-58.4% [at 11.4 µM] (inactive),inactive,inactive
CC(=O)OCC1OC(C#Cc2ccc(Br)cc2)C=CC1OC(C)=O (stereo not given),inactive,-46% [at 11.4 µM] (inactive),inactive,inactive
COC(=O)C1=C(C)N(Cc2ccccc2)[C@]23O[C@](C(=O)OC)(C(=O)N2C1c1ccccc1)C1C(=O)N(C)C(=O)C13 (stereo not given in full),inactive,-51.8% [at 11.4 µM] (inactive) and -36.4% [at 11.4 µM] (inactive),inactive,inactive
